Compound activity deposited in PubChem BioAssay by National Center for Advancing Translational Sciences (NCATS).
Pf Dd2 growth: blocks in vitro growth of P. falciparum Dd2. AID 1347417. P. falciparum Dd2 growth, SYBR Green, 72 h. Potency, µM (doses to about 28.9 µM), hits mostly inhibitors. hit rate 4.3% among 120,000; active = well fitted inhibition curve with a large enough effect; also: nearly all actives have a fitted effect of over 65% in size
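Infected erythrocytes (Dd2, 0.3% parasitemia, 2.5% hematocrit final) are added to compound in RPMI-1640/Albumax II medium, grown 72 h at 37C in low oxygen, then lysed with saponin/Triton-X containing SYBR Green and read by fluorescence.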
A number is an active result; – = inactive; ! = not confirmed by another sample. This excerpt belongs to a sample that is enriched for hits.

SMILES	Pf Dd2 growth
O=C(c1cccc(Cl)c1)N1CCC2(C1)C(=O)N(CCc1ccccc1)c1ccccc12 (stereo unspecified)	7.9µM!
O=C(Cn1c(=O)c2c(n1Cc1ccccc1)CN(Cc1ccccc1)CC2)NCc1ccc(F)cc1	–
CCc1nccn1CC(=O)Nc1nn(C)c2cccc(Oc3cccnc3)c12	–
CN(C)S(=O)(=O)N1CCCN(S(=O)(=O)c2ccccc2)CCC(=O)NCC1	–
O=C1NC2(Cc3ccccc31)CN(C(=O)c1ccc(Cl)cc1)C2	–
Cc1ccc(-n2nc(C)c([C@H]3C=C[C@@H](OC(=O)Nc4cccc(F)c4)C3)c2C)cc1Cl	11µM
CN1CC(=O)N(c2ccccc2F)Cc2c(NCCCO)ncnc21	–
CNC(=O)C1N(C(C)C)C(=O)C12CCCCC2 (stereo unspecified)	–
COc1ccccc1N1CCN(Cc2cc(COC(C)C)c3cccnc3c2O)CC1	1.6µM
O=S(=O)(c1ccccc1)c1nc(-c2cccs2)oc1N1CCCCC1	–
CCOC(=O)C1(Cc2cccc(OC)c2)CCCN(C(=O)COc2ccccc2)C1 (stereo unspecified)	–
CNC(=O)[C@@H]1CN(C(=O)CCc2ccc(OC)cc2)C[C@H]1COC	–
Cc1oc(-c2ccccc2F)nc1CSCC(=O)N1CCN(c2ccccc2)CC1	–
COc1ccc(OC)c(CNC(=O)c2ccc3c(c2)N(S(C)(=O)=O)CC3)c1	–
Cc1ccc(-c2nnc3c4ccccc4c(-c4ccccc4)nn23)cc1	–
O=C(c1cccc(F)c1)N1CCCC(c2noc(COc3ccccc3)n2)C1 (stereo unspecified)	–
Cc1ccc(-c2noc([C@@H]3C[C@@H](O)CN3Cc3ccc(C(=O)O)cc3)n2)cc1F	–
c1ccc(Oc2cc3c(cn2)NCCN(Cc2ccsc2)C3)cc1	–
Cc1ncsc1CN1CCCCCCNC(=O)CC1c1ccccc1 (stereo unspecified)	–
CC(C)(C)C1CCc2nc(NC(=O)COc3ccccc3[N+](=O)[O-])sc2C1 (stereo unspecified)	–
CC(C)NC(=O)N1CCC2(CC1)CN(C(=O)Cc1c[nH]c3ccccc13)CCO2	–
CCCC(=O)Nc1ccc2nc(SCc3ccc(C)cc3)sc2c1	8.91µM
COc1ccc(CC(=O)N2CCC(Cc3nc(-c4ccccc4)no3)CC2)cc1Cl	–
O=C(Nc1ccc(F)cc1)c1cc2cccnn2n1	–
OC1(c2csc(CN3CCN(c4ccccn4)CC3)n2)CCN(Cc2ccc(F)cc2)CC1	5.01µM
SMILES	Pf Dd2 growth
COc1ccc(Nc2ccc3nnc(-c4ccccn4)n3n2)cc1	–
CCNC(=O)c1cccnc1OC1CCN(C(=O)c2cc(C)ccc2C)C1 (stereo unspecified)	–
N#Cc1cccc(CN[C@H]2[C@H](O)[C@H](O)C[C@@H]2c2cccnc2)c1	–
CCOC(=O)CNC(c1ccccc1)c1cc(Br)ccc1NC(=O)c1ccc(Cl)cc1 (stereo unspecified)	4µM
Cn1ccnc1CN1C(=O)CO[C@H]2CN(Cc3ccc(S(C)(=O)=O)cc3)C[C@H]21	–
Cc1nn(Cc2ccccc2)c(C)c1[C@@H]1C=C[C@@H](NC(=O)Nc2cccc(C#N)c2)C1	–
CN1CC(=O)N(C2CCNC2)Cc2c(NCCCN3CCCCC3)ncnc21 (stereo unspecified)	–
Cc1cc(C(=O)N2CC(F)(F)C[C@H]2c2nnc(C3CC3)o2)on1	–
CCN1c2cc(C(=O)NCc3ccccc3Br)ccc2C(=O)N2CCCCC21 (stereo unspecified)	–
CN(C)C(=O)c1cccnc1OC1CCN(Cc2cccnc2)CC1	–
CCOCCOC1CCN(C(=O)CCc2ccccc2)CC1	–
CCN1C(=O)C2(CCN(S(=O)(=O)c3ccc(C)c(C)c3)CC2)c2ccccc21	–
COc1ccc(-c2nn(-c3ccccc3C)cc2CN2CCCN(C)CC2)cc1F	7.9µM
COc1cccc(-c2cc(C3CCN(S(=O)(=O)c4ccc(F)cc4F)CC3)[nH]n2)c1	7.1µM
Cc1cccc(-n2ncc(C(=O)Nc3ccc4c(c3)OCO4)c2C2CCN(C(=O)OC(C)(C)C)CC2)c1	10µM
CNC(=O)[C@@H]1CN(S(=O)(=O)c2cnc[nH]2)C[C@H]1c1nc(C)no1	–
CCN1CCN(c2nc3c(s2)CN(Cc2ccco2)CC3)CC1	–
CC(C)C(=O)N1CCCC2(Cc3ccccc3CN2[S+](=O)([O-])c2ccccc2)C1 (stereo unspecified)	–
Cc1cccc(C2CC(=O)Nc3cc4c(cc32)OCO4)c1 (stereo unspecified)	–
CCOc1ccc(CC(=O)N2CCCN(C(=O)C3CC3)c3ccccc32)cc1	–
Cc1c(Cl)cccc1NC(=O)N1CCCC(Cn2cnc3cccnc32)C1 (stereo unspecified)	–
COc1cccc(Cn2nnc3c(=O)[nH]c(C4CCCN(C(=O)c5ccc(C)cc5)C4)nc32)c1 (stereo unspecified)	10µM
Cc1cc(-c2cc3[nH]ccc3c(C(=O)NCc3c(C)cc(C)[nH]c3=O)n2)ccn1	–
